This is an account of results in PubChem BioAssay (NCI).

Assay [1] in a line: NCI Yeast Anticancer Drug Screen. Data for the rad50 strain (AID 155).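 Note: 0% = growth of vehicle-only cultures of the same strain.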 The conditions noted are these: S. cerevisiae rad50 strain growth inhibition; at 50.0 µM; active compounds read high. A digest of the protocol: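 Readout: growth inhibition relative to vehicle-treated cultures. Compound exposure was carried out in a genetically defined yeast strain deficient in DNA damage repair.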

A short description of assay [2]: NCI Yeast Anticancer Drug Screen. Data for the mec2-1 strain (AID 157). The conditions noted are these: S. cerevisiae mec2-1 strain, at 50.0 µM, active compounds read high. A digest of the protocol: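 Vehicle-treated cultures served as reference for growth inhibition of compound-exposed mec2-1 yeast.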
Assay [3] can be described thus: NCI Yeast Anticancer Drug Screen. Data for the sgs1 mgt1 strain (AID 161).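 Note: 0% = growth of cultures given vehicle only.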 The conditions noted are these: S. cerevisiae sgs1 mgt1 strain, at 50.0 µM, active compounds read high. A digest of the protocol: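 Read-out: growth inhibition vs vehicle controls. Cells: mutant yeast strain deficient in DNA damage repair.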
The nature of assay [4]: NCI Yeast Anticancer Drug Screen. Data for the cln2 rad14 strain (AID 165).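 Note: 0% = growth equal to vehicle treated cultures.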 The conditions noted are these: S. cerevisiae cln2 rad14 strain, at 50.0 µM, active compounds read high. A digest of the protocol:
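Each compound was tested on cln2 rad14 yeast. Inhibition of growth was calculated against vehicle-exposed controls.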

Assay [5] can be described thus: NCI Yeast Anticancer Drug Screen. Data for the bub3 strain (AID 167). The conditions noted are these: S. cerevisiae bub3 mutant strain, at 50.0 µM, active compounds read high. The method, boiled down:
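Readout: yeast growth inhibition, expressed relative to vehicle-only wells. The test organism is a mutant strain from a panel with lesions in DNA repair or checkpoint genes.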

Assay [6] is described as follows: NCI Yeast Anticancer Drug Screen. Data for the mlh1 rad18 strain (AID 175). The conditions noted are these: S. cerevisiae mlh1 rad18 strain growth inhibition; at 50.0 µM; active compounds read high. A digest of the protocol: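 Vehicle-treated cultures served as the reference for growth inhibition in a yeast strain carrying DNA damage repair alterations exposed to each compound.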

About 79,000 compounds went through this panel and 15% of them were active in at least one assay; those are over-represented in the sample as a whole. A number with no mark means an inactive call. Calls of active or inactive are those of the source. Cut-off read from the data, not from the text of the source: active = growth inhibition above about 70%; inactive = the rest.

As for `O=C(Nc1cccc2ccccc12)ON1C(=O)c2ccccc2C1=O`, the growth inhibition in assay [1] was -6.6%; in assay [2], -39.6%; in assay [3], -0.1%; in assay [4], 12.5%; in assay [5], -5.7%; in assay [6], -2.4%.
Turning to `c1ccc(C2=NN(c3ccccc3)C3C4CCC(C4)C23)cc1` (stereo not drawn), the growth inhibition is -5.6% in assay [1]; 8.15% in assay [2]; -6.2% in assay [3]; -49% in assay [4]; 13.8% in assay [5]; 12.1% in assay [6].
On to `O=C(CCC(=O)Nc1cc(Cl)ccc1Cl)CC(=O)c1ccc(Cl)cc1`, for which the growth inhibition in assay [1] was 14.1%; in assay [2], 24.9%; in assay [3] it was 10.4%; in assay [4] it was 11%; in assay [5], -1.65%; in assay [6] it was -6.75%.
In the case of `Nc1cccc2nsnc12`, the growth inhibition was 3% in assay [1]; -36.6% in assay [2]; -42.2% in assay [3]; 30.1% in assay [4]; -5.05% in assay [5]; -15.7% in assay [6].
On to `CN(C)C(=O)/C=C/C(=O)O` (tested in a mixture with another compound), for which the growth inhibition in assay [1] is -1.25%; in assay [2] it was -10.3%; in assay [3], 6.9%; in assay [4], 7.65%; in assay [5], 16.8%; in assay [6], -20.8%.
`COCCOCOCCCC#C[Si](C)(C)C`: the growth inhibition is 8.3% in assay [1]; 25.9% in assay [2]; 13.9% in assay [3]; -1.2% in assay [4]; -4% in assay [5]; -19.4% in assay [6].
In the case of `O=C(CCc1ccccc1)n1cccc1CO`, the growth inhibition in assay [1] was -10.1%; in assay [2], -21.1%; in assay [3], -6.85%; in assay [4], 17.9%; in assay [5], 16.2%; in assay [6], 1.35%.
Turning to `CC(CC#N)NC(=O)C1CCC(N)=N1` (stereo not drawn), the growth inhibition is -14.3% in assay [1]; -18.2% in assay [2]; -8.95% in assay [3]; 1.4% in assay [4]; -7.35% in assay [5]; -9.9% in assay [6].
`Nc1ccn([C@@H](C=O)C[C@@H](C=O)CO)c(=O)n1`: the growth inhibition in assay [1] is -3.45%; in assay [2], -0.85%; in assay [3], 14.8%; in assay [4], 19.3%; in assay [5] it was 11.2%; in assay [6], -45.6%.
Take `CC1(C)OC2COC(CNS(C)(=O)=O)C2O1` (stereo not drawn): the growth inhibition was 12.2% in assay [1]; -12.2% in assay [2]; -9.2% in assay [3]; 5.1% in assay [4]; 2.85% in assay [5]; 28.4% in assay [6].
On to `Cc1ccc(N=NN(C)C)cc1`, for which the growth inhibition in assay [1] was 2.55%; in assay [2], 3.65%; in assay [3], -9.55%; in assay [4], -2.6%; in assay [5], 1.55%; in assay [6] it was 33%.
For `CC1(C)C2CCC1(C)C(NC(=O)COCCOCC(N)=O)C2` (stereo not drawn), the growth inhibition in assay [1] is -45%; in assay [2] it was -53.1%; in assay [3], -52.6%; in assay [4], -2.55%; in assay [5], -54.9%; in assay [6], -67.3%.
Consider `O=C1CSCCO1`, for which the growth inhibition in assay [1] was -7.3%; in assay [2], -27.4%; in assay [3], -3.6%; in assay [4], -37%; in assay [5], 1.05%; in assay [6], -7%.
On to `O=C(CSSCC(=O)Nc1ccccc1O)Nc1ccccc1O`, for which the growth inhibition in assay [1] is -11.2%; in assay [2], -8.15%; in assay [3], -11.7%; in assay [4], -24.1%; in assay [5] it was 27.2%; in assay [6] it was -4.85%.
For `CCN1N=Nc2ccccc2NC1=O`, the growth inhibition was 18.1% in assay [1]; 9.85% in assay [2]; 8.45% in assay [3]; 4.5% in assay [4]; -13.1% in assay [5]; -25.3% in assay [6].
Consider `CN(C)c1ccc(-c2c(C#N)c(O)n(NS(=O)(=O)c3ccccc3)c(=O)c2C#N)cc1`, for which the growth inhibition in assay [1] was -28.9%; in assay [2] it was -10.7%; in assay [3], -14.2%; in assay [4], 13.9%; in assay [5] it was -21.4%; in assay [6], -14.2%.
Consider `COC(=O)/C=C1\C(=O)N(C(C)=O)c2ccccc21`, for which the growth inhibition in assay [1] was 12.3%; in assay [2], 16.1%; in assay [3], 72.2% (active); in assay [4], 40.1%; in assay [5] it was 50.6%; in assay [6], 76.4% (active).
In the case of `Cc1[nH]c2c(O)ccc(O)c2c1C`, the growth inhibition in assay [1] was -1.05%; in assay [2], -9.45%; in assay [3], -9.15%; in assay [4] it was -20.6%; in assay [5], -8%; in assay [6], 4.9%.
`CC(=O)Nc1ccc(C(=O)C=O)cc1`: the growth inhibition in assay [1] was -1.45%; in assay [2], -4.4%; in assay [3] it was 4.2%; in assay [4] it was 26.5%; in assay [5], -13.9%; in assay [6], -40.8%.
For the compound `Cc1c(-c2nc3ccccc3[nH]2)c(=O)n(-c2ccccc2)n1C`, the growth inhibition in assay [1] is -70.2%; in assay [2], -38.1%; in assay [3], -24.1%; in assay [4], 7.25%; in assay [5], -10.4%; in assay [6], -38.9%.
For `COc1ccc(C(=O)/C=C/c2ccc(OCCSCCCCCCCCCCSCCOc3ccc(/C=C/C(=O)c4ccc(OC)c(OC)c4)cc3)cc2)cc1OC`, the growth inhibition was -44.4% in assay [1]; -26.1% in assay [2]; -28.2% in assay [3]; -6.35% in assay [4]; -29.6% in assay [5]; -53.6% in assay [6].
Take `NS(=O)(=O)c1ccc(NC(=S)/N=C/c2c(O)c3ccccc3oc2=O)cc1`: the growth inhibition in assay [1] is 6.2%; in assay [2], -4.45%; in assay [3], 16.3%; in assay [4], -18.9%; in assay [5], -10.4%; in assay [6], 12.6%.
Take `CCCOC(=O)C(CC)CC(C)C` (stereo not drawn): the growth inhibition in assay [1] is -4.95%; in assay [2], 2.85%; in assay [3], -4%; in assay [4], -22.7%; in assay [5] it was 9.35%; in assay [6] it was 14.8%.
Take `CC(C)SCCO`: the growth inhibition was -2.55% in assay [1]; 10.2% in assay [2]; 7.6% in assay [3]; -9.65% in assay [4]; -26.6% in assay [5]; -13.4% in assay [6].
Take `CCN(CC)N=Nc1ccc(S(N)(=O)=O)cc1`: the growth inhibition is 8.25% in assay [1]; 12.6% in assay [2]; 16.1% in assay [3]; 38% in assay [4]; -5.1% in assay [5]; 14.6% in assay [6].
As to `CC(SCCNC(N)=O)C(N)=O` (stereo not drawn), the growth inhibition in assay [1] was -16.1%; in assay [2], -7.8%; in assay [3], -6.6%; in assay [4], -28.4%; in assay [5], 7.25%; in assay [6], -14.4%.
In the case of `NC(=O)C1CC(O)CN1C(=O)c1cccnc1` (stereo not drawn), the growth inhibition in assay [1] is 11.2%; in assay [2], 19.8%; in assay [3] it was 15.3%; in assay [4], -7%; in assay [5], 8.9%; in assay [6], 5.35%.
With `CC(=O)NNc1nc(C)c(C(/C=C/c2ccccc2O)=N/N=C(N)N)s1`, the growth inhibition was -19.2% in assay [1]; -19.4% in assay [2]; -21.4% in assay [3]; -7.1% in assay [4]; -10.6% in assay [5]; -33.2% in assay [6].
Consider `CC(=O)c1ccc(N=C2C=CC(=O)O2)cc1`, for which the growth inhibition in assay [1] was 6.85%; in assay [2] it was -14.9%; in assay [3] it was -11.1%; in assay [4] it was -21.5%; in assay [5], -4.65%; in assay [6], 7.65%.
As to `CCCCNS(=O)(=O)c1ccc(-c2ccc3c(c2)-c2ccc(S(=O)(=O)NCCCC)cc2S3(=O)=O)cc1`, the growth inhibition is 28.3% in assay [1]; 7.05% in assay [2]; 1.5% in assay [3]; -33.2% in assay [4]; 20.1% in assay [5]; 9.7% in assay [6].
For the compound `CCOC(=O)C1CC(=O)C=C2CCCCC21` (stereo not drawn), the growth inhibition in assay [1] was -4.05%; in assay [2], -27.7%; in assay [3], -7.55%; in assay [4], 5.35%; in assay [5], -30.1%; in assay [6], 13.4%.
Turning to `CCOC(=O)C(C(=O)OCC)=c1sc(=C(C(=O)OCC)C(=O)OCC)s1`, the growth inhibition in assay [1] is 20.2%; in assay [2] it was 7.8%; in assay [3], 17.1%; in assay [4] it was 5.05%; in assay [5], -2.5%; in assay [6] it was 9.3%.
With `O=C1CCc2nc(=O)c3c4ccccc4ccc3n21`, the growth inhibition was 3.95% in assay [1]; 1.55% in assay [2]; -5.35% in assay [3]; -36.5% in assay [4]; -3.95% in assay [5]; -0.2% in assay [6].
Take `Cn1c[n+](-c2ccccc2)c([S-])n1`: the growth inhibition in assay [1] is -0.05%; in assay [2], 5.05%; in assay [3] it was 5.15%; in assay [4], -22.5%; in assay [5], -24.9%; in assay [6], -7.4%.
Consider `Cc1ccc(C(=O)c2ccccc2)cc1`, for which the growth inhibition is 26.1% in assay [1]; 23.5% in assay [2]; -11.8% in assay [3]; -8.75% in assay [4]; -0.6% in assay [5]; -1.7% in assay [6].
Consider `C/C(=N\N=C(\Cc1ccccc1)c1ccccc1)c1ccccc1`, for which the growth inhibition was 1.7% in assay [1]; 3.95% in assay [2]; -11.6% in assay [3]; -25.2% in assay [4]; -1.65% in assay [5]; 2.8% in assay [6].
Consider `CC(C)CCCC(C)C1CCC2C3CC=C4CC(P(=O)(c5ccccc5)c5ccccc5)CCC4(C)C3CCC12C` (stereo not drawn), for which the growth inhibition in assay [1] was 10.3%; in assay [2], -9.9%; in assay [3], -6.05%; in assay [4], -10.5%; in assay [5] it was 5.75%; in assay [6], -12.1%.
With `NC(N)=NS(=O)(=O)c1ccc(NC(=O)c2ccc(Cl)c3c(Nc4ccc(S(=O)(=O)N=C(N)N)cc4)c4ccccc4nc23)cc1`, the growth inhibition in assay [1] is 32.2%; in assay [2], 31.6%; in assay [3], 30.9%; in assay [4], 34.5%; in assay [5], 10.2%; in assay [6] it was 29.1%.
